According to PubChem BioAssay AID1159580 (chemical genetic matrix, 2015):
Several values for one entry are separate records, joined by “and”; a condition that tells them apart may be missing. Equal entries are not always repeated. Screen size: about 5,500 compounds; about 2,000 (36%) were called active. Inconclusive results (about 18%) are left out. Rule as the data show it: active = normalized growth mostly below about 0.91 (no sharp cut-off); inconclusive = no clear call, values can overlap the other calls; inactive = mostly above about 0.92. Some of the results follow.

Assay: chemical genetic growth profiling, strain panel (AID 1159580);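 also: tested at 20 µM; growth read once vehicle control cultures reached saturation at 30 °C; 1 = growth at the plate median or of vehicle wells; lower values mean less growth of the strain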
Conditions: S. cerevisiae deletion strains, growth OD

Measured: normalized growth

CN/C(=C\[N+](=O)[O-])NCCSCc1ccc(CN(C)C)o1
inactive: locus YAL021C, strain ccr4, active compounds read low 0.979 | locus YAL026C, strain drs2, active compounds read low 0.99 | locus YAL030W, strain snc1, active compounds read low 1 | locus YAL040C, strain CLN3, active compounds read low 1 | locus YBL061C, strain skt5, active compounds read low 0.974 | locus YBR009C, strain hhf1, active compounds read low 0.998 | locus YBR021W, strain FUR4, active compounds read low 1.04 | locus YBR023C, strain chs3, active compounds read low 0.989 | locus YBR171W, strain sec66, active compounds read low 0.989 | locus YBR229C, strain ROT2, active compounds read low 1.02 | locus YBR231C, strain swc5, active compounds read low 0.977 | locus YBR279W, strain paf1, active compounds read low 0.991 | locus YCL011C, strain gbp2, active compounds read low 0.984 | locus YCL016C, strain dcc1, active compounds read low 0.986 | locus YCL029C, strain bik1, active compounds read low 1 | locus YCL061C, strain MRC1 (second series), active compounds read low 1.01 | locus YCL069W, strain vba3, active compounds read low 0.973 | locus YCR088W, strain abp1, active compounds read low 0.976 | locus YDL005C, strain med2, active compounds read low 0.977 | locus YDL035C, strain GPR1, active compounds read low 1.04 | locus YDL040C, strain nat1, active compounds read low 0.99 | locus YDL074C, strain BRE1, active compounds read low 1.07 | locus YDL101C, strain DUN1, active compounds read low 1.03 | locus YDL134C, strain PPH21, active compounds read low 1.03 | locus YDL185W, strain tfp1, active compounds read low 0.987 | locus YDL192W, strain arf1, active compounds read low 0.989 | locus YDR001C, strain nth1, active compounds read low 0.982 | locus YDR069C, strain doa4, active compounds read low 0.97 | locus YDR101C, strain arx1, active compounds read low 1.01 | locus YDR137W, strain rgp1, active compounds read low 0.975 | locus YDR150W, strain NUM1, active compounds read low 1.02 | locus YDR159W, strain sac3, active compounds read low 0.94 | locus YDR162C, strain NBP2, active compounds read low 1.02 | locus YDR195W, strain ref2 0.943 | locus YDR297W, strain sur2, active compounds read low 0.972 | locus YDR318W, strain mcm21, active compounds read low 0.991 | locus YDR334W, strain swr1, active compounds read low 0.977 | locus YDR335W, strain msn5, active compounds read low 0.998 | locus YDR363W, strain ESC2, active compounds read low 1 | locus YDR388W, active compounds read low 0.995 | locus YDR392W, strain spt3, active compounds read low 0.993 | locus YDR502C, strain sam2, active compounds read low 0.997 | locus YEL003W, strain gim4, active compounds read low 0.992 | locus YEL037C, strain rad23, active compounds read low 0.986 | locus YEL061C, strain CIN8 (second series), active compounds read low 0.977 | locus YEL061C, strain CIN8, active compounds read low 1.01 | locus YER002W, strain NOP16, active compounds read low 0.988 | locus YER015W, strain faa2, active compounds read low 0.995 | locus YER016W, strain bim1, active compounds read low 0.973 | locus YER110C, active compounds read low 1 | locus YER111C, strain swi4, active compounds read low 0.992 | locus YER155C, strain BEM2 (second series), active compounds read low 0.973 | locus YER155C, strain BEM2, active compounds read low 1.01 | locus YER167W, strain BCK2, active compounds read low 1.02 | locus YFR010W, strain ubp6, active compounds read low 0.99 | locus YGL078C, strain dbp3, active compounds read low 0.986 | locus YGL086W, strain mad1, active compounds read low 0.999 | locus YGL167C, strain pmr1, active compounds read low 0.987 | locus YGL173C, strain kem1, active compounds read low 0.989 | locus YGL227W, strain vid30, active compounds read low 0.978 | locus YGL240W, strain doc1, active compounds read low 0.996 | locus YGL248W, strain PDE1, active compounds read low 1.04 | locus YGL253W, strain hxk2, active compounds read low 0.993 | locus YGR078C, strain PAC10, active compounds read low 0.997 | locus YGR135W, strain pre9, active compounds read low 0.98 | locus YGR252W, strain gcn5, active compounds read low 0.984 | locus YHR013C, strain ard1, active compounds read low 0.952 | locus YHR027C, strain rpn1, active compounds read low 1.01 | locus YHR030C, strain SLT2, active compounds read low 1.02 and 0.986 | locus YHR079C, strain IRE1 (second series), active compounds read low 0.982 | locus YHR079C, strain IRE1, active compounds read low 0.999 | locus YHR094C, strain hxt1, active compounds read low 0.983 | locus YHR129C, strain ARP1, active compounds read low 1.02 | locus YHR142W, strain chs7, active compounds read low 0.99 | locus YHR200W, strain rpn10, active compounds read low 0.984 | locus YIL066C, strain RNR3, active compounds read low 1.04 | locus YIL073C, strain SPO22, active compounds read low 0.98 | locus YIL125W, strain kgd1, active compounds read low 0.984 | locus YIR030C, strain dcg1, active compounds read low 0.988 | locus YJL092W, strain hpr5, active compounds read low 0.979 | locus YJL095W, strain BCK1 (second series), active compounds read low 0.995 | locus YJL095W, strain BCK1, active compounds read low 1.05 and 0.995 | locus YJL115W, strain asf1, active compounds read low 0.986 | locus YJL129C, strain trk1, active compounds read low 0.957 | locus YJL134W, strain LCB3, active compounds read low 1.01 | locus YJL154C, strain vps35, active compounds read low 0.973 | locus YJL164C, strain tpk1, active compounds read low 0.996 | locus YJL166W, strain qcr8, active compounds read low 0.985 | locus YJL168C, strain set2, active compounds read low 0.988 | locus YJL187C, strain SWE1 (second series), active compounds read low 1.04 | locus YJL187C, strain SWE1, active compounds read low 0.977 | locus YJR043C, strain POL32, active compounds read low 1.05 | locus YJR066W, strain TOR1, active compounds read low 0.944 | locus YJR075W, strain HOC1, active compounds read low 0.996
